Assay outcomes from PubChem.
TROY NFkB inh = TROY signaling inhibition; Q293 LMP1-TROYcd NF-kB luciferase reporter, 4 h; inhibition, % at 10 µM; 360,000 compounds, 0.98% hits; AID 1347056;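 active = compounds whose plate-normalised and pattern-corrected inhibition of the luciferase reporter signal at the single screening dose is 50% or more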
HSF-1 act = increases HSF-1 driven luciferase reporter signal | NIH3T3-HGL HSF-1 luciferase reporter, MG132, 8 h; 100% = twice DMSO control signal | activation, % at 9 µM | 300,000 compounds, 1.7% hits | AID 504408;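 active = mean replicate activation of at least 50% with a set share of replicates each reaching 50%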;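 note: 0% = median of the neutral control wells and 100% = twice that signal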
HSF1 inhib = HSF1 inhibition | activity change, negative = inhibition, % at 7.5 µM (by protocol) | AID 2098 | 300,000 compounds, 0.77% hits | NIH3T3-HGL HSE-luciferase, MG132-induced, luminescence 8 h; hits give low values;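 active = more than half of replicate wells show activity change below -50%, luminescence cut by over half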;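 note: luciferase reports HSF-1 transcriptional activity via heat shock element; 0% = median of DMSO wells and -100% = zero luminescence signal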
TWEAK-Fn14 inh = TWEAK-Fn14 signaling inhibition. TWEAK-stimulated Fn14 reporter cells, luciferase luminescence, 8 h. inhibition, % at 10 µM. 360,000 compounds, 2% hits. AID 1159606; in the data active = inhibition above about 50%
LMP1 NFkB inh = inhibitors of Epstein-Barr LMP1-induced NF-kappaB reporter; LMP1-induced NF-kappaB luciferase reporter cells, luminescence; inhibition, % at 12.5 µM; 350,000 compounds, 0.69% hits; AID 504558; in the data active = inhibition above about 41%;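 note: 0% = neutral control wells and 100% = reference inhibitor control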
HSP90 refold inh = blocks HSP90-mediated luciferase refolding in reticulocyte lysate; Rabbit reticulocyte lysate, luciferase refolding luminescence, 3 h; inhibition, % at 5.6 µM; 290,000 compounds, 0.91% hits;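 active = inhibition above the screen-wide mean plus 3 SD, computed separately per campaign, cut at about 16% in these data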;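 note: 0% = DMSO wells and 100% = 60 µM geldanamycin wells; inhibitors lower the luminescence because luciferase stays unfolded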
* marks the source's active call; other numbers are inactive results; x = no result shown. Only some compounds are listed: those with a hit (about 4.7% of all), similar ones and a draw of the others.

SMILES	TROY NFkB inh	HSF-1 act	HSF1 inhib	TWEAK-Fn14 inh	LMP1 NFkB inh	HSP90 refold inh
COc1ccc(/C=C/c2ccc3cccc(O)c3n2)cc1Br	54*	-8	-11	72*	4	0
Cc1cc(-c2ccccc2)n(-c2cc(N/N=C/c3ccccc3O)ncn2)n1	42	x	x	69*	21	2
COC(=O)c1ccc2nc(-c3ccco3)c(Cc3ccc(OC)cc3C)n2c1	3	x	x	4	x	x
Cn1nc(-c2ccccc2F)c2cc(C(=O)Nc3ccc4c(c3)OCCO4)sc21	-43	20	9	39	15	-6
COc1ccccc1-c1noc(-c2ccccc2)n1	-44	35	17	-11	47*	-5
On1ccccc1=S	69*	x	x	106*	-23	x
O=C(CSCC(=O)N1CCCc2ccccc21)Nc1nc(-c2ccccc2)cs1	45	-3	8	52*	3	1
O=S(=O)(O)c1cccc2c(N=Nc3ccc(O)c4ncccc34)cccc12	-27	-3	-2	11	1	4
CNC(=O)c1ccsc1NC(=O)CS(=O)(=O)c1ccc(F)cc1	5	x	x	34	-2	x
C[C@H]1CN([C@@H](C)CO)C(=O)CCCn2nncc2CO[C@H]1CN(C)S(=O)(=O)c1ccc2ccccc2c1	-19	x	x	10	1	x
O=C(NC(=S)N1CCc2ccccc21)c1ccc(Br)o1	-88	52*	37	34	-14	0
CCOC(=O)/C=C(\C)N1N=C(c2ccccc2)CC1c1ccccc1 (stereo not given)	-36	65*	35	-36	-37	-1
CCOC(=O)C(=O)N(C)c1c(CC)nc2c(OCCC3CCCCC3)cccn12	14	x	x	-4	x	x
OC(CN1CCOCC1)Cn1c2ccccc2c2ccccc21 (stereo not given)	4	12	5	-10	7	-1
COc1cccc(CN2CCC2(C)C(=O)Nc2cccc(Oc3ccccc3)c2)c1OC (stereo not given)	13	x	x	28	x	x
CC(/C=C/C(=O)c1ccc(C)cc1)=C\c1ccccc1	-47	15	9	-24	-27	2
COCC(C)NC(=O)CCS(=O)(=O)c1nc(-c2ccc(OC)cc2)cc(C(F)(F)F)n1 (stereo not given)	46	238*	179	86*	-23	4
O=C(/C=C/c1ccc2c(c1)OCO2)Nc1nc(-c2ccccc2)cs1	62*	13	7	88*	7	0
O=C(CSc1nnc(-c2ccccc2)o1)c1ccc2c(c1)OCCO2	59*	-11	-1	20	-9	-5
Cc1cc(SCC(=O)Nc2ccc(O)cc2)n2ncc(-c3ccccc3)c2n1	27	-4	3	17	-6	3
CCCCOc1cccc(C2C(C(=O)c3cccs3)=C(O)C(=O)N2Cc2cccnc2)c1 (stereo not given)	-32	-73	-64*	-2	8	1
Cc1ccc(Sc2ccc(NC(=O)CCl)cc2)cc1C	-21	-12	-4	19	0	4
Cc1ccc(CNc2c(C=O)c(=O)[nH]c3ccccc23)cc1	-3	63*	17	-5	-3	2
CC1(C(=O)NS(=O)(=O)Cc2cccc(Cl)c2)CCN1C(=O)C1(c2ccc(Cl)cc2)CCC1 (stereo not given)	15	x	x	-18	x	x
O=C(Cc1cccc(NC(=O)C2CCCN(C(=O)CCc3ccccc3)C2)c1)Nc1ccc(C(=O)N2CCCCC2)cc1 (stereo not given)	1	x	x	-6	3	x
SMILES	TROY NFkB inh	HSF-1 act	HSF1 inhib	TWEAK-Fn14 inh	LMP1 NFkB inh	HSP90 refold inh
CCOC(=O)Cc1csc(NC(=O)c2cccs2)n1	-43	28	20	-24	-24	-1
COc1ccccc1NC(=O)N(C)C[C@@H]1OCc2cn(nn2)CCCC(=O)N([C@H](C)CO)C[C@H]1C	0	x	x	26	-3	x
CCCc1[nH]c2ccc(C#N)cc2c1CCC	53*	-5	0	39	-6	0
O=C(N/N=C/c1cc([N+](=O)[O-])ccc1O)C1CC1	-12	-18	-12	5	5	7
Cc1ccccc1Oc1cc(-n2ncc(Cl)c(Cl)c2=O)ncn1	90*	x	x	107*	93*	-4
O=C(CCc1nnc(CCCCc2ccccc2)o1)NCCc1cccnc1	-5	13	3	-4	1	2
